Screens from PubChem.
NADH enzymes: inhibitors of PK/LDH coupling enzymes, profiling panel, artefact control, biochemical, MLSMR library; coupled PK/LDH NADH assays, four targets; IC50, µM (top dose mostly 10 µM), for inactives: at the top dose inhibition; 65,000 compounds, 0.02% hits;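 active = single-dose screening hits from any of four coupled enzyme assays that gave an IC50 when retested across doses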;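 also: the DPM-DC format reads NADH fluorescence rather than 340 nm absorbance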
Autofluor 339: intrinsic fluorescence of library compounds, ex339/em460 – biochemical, MLSMR library, data from DPM-DC assay, artefact control, profiling panel; compound autofluorescence, ex339/em460 nm, NADH buffer; hits give high values; 1 = no-compound wells, NADH background; fluorescence fold increase at 10 µM; 65,000 compounds, 5.5% hits;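 active = at 10 µM, mean starting fluorescence two-fold or more over control wells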;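 also: signal is the first read of a kinetic run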
Spn DPM-DC inh: S. pneumoniae DPM-DC inhibitors, primary screen, biochemical, PK/LDH-coupled NADH fluorescence. diphosphomevalonate decarboxylase (Streptococcus pneumoniae D39). purified DPM-DC. calls only at 10 µM. 65,000 compounds, 0.49% hits;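 active = the 320 compounds with the highest percent inhibition in the single-dose primary screen, excluding strongly autofluorescent ones, cut at about 32% in these data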;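 also: kinetic rate of NADH fluorescence loss reporting ADP formed by the decarboxylase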
PMK inhibit: S. pneumoniae PMK inhibitors, primary screen, biochemical, mevalonate pathway, pilot trial included; phosphomevalonate kinase (Streptococcus pneumoniae D39); purified PMK, PK/LDH-coupled NADH absorbance 340 nm; inhibition, % at 10 µM; 65,000 compounds, 0.49% hits; AID 539, 2006;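 active = top-ranked compounds by inhibition in the single 10 µM screen, taking a fixed number of the strongest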;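 also: 0% = full reaction with DMSO carrier and 100% = background rate without enzyme reaction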
MK inhibit: S. pneumoniae MK inhibitors, primary screen, biochemical, PK/LDH-coupled NADH absorbance; purified MK, PK/LDH-coupled NADH absorbance 340 nm; AID 555, 2006; 65,000 compounds, 0.48% hits; inhibition, % at 10 µM;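 active = ranked among the strongest by inhibition in the single 10 µM screen, a fixed top-ranked set picked for dose follow-up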
Active calls of the source: *; i = inactive; nt = no result given; + = active, no number. Hits are enriched below; roughly 6.6% of the tested compounds scored in any of these assays.

SMILES	NADH enzymes	Autofluor 339	Spn DPM-DC inh	PMK inhibit	MK inhibit
CCN1CCN(c2ncnc3c2sc2nc(N4CCOCC4)c4c(c23)CCC4)CC1	14.0%	1.6	i	0.0	14.0
O=C(CSc1nc2nc(-c3cccs3)cc(C(F)(F)F)c2c(=O)[nH]1)NCc1ccco1	12.0%	4.9*	nt	11.0	12.0
COC(=O)c1sc2cnccc2c1N	7.0%	5.06*	nt	12.0	1.0
CC(C(=O)NCC1CCCO1)N(C(=O)c1snc(C(N)=O)c1N)c1ccccc1 (stereo unspecified)	12.0%	3.11*	i	19.0	13.0
COc1ccc2[nH]c(C)c(CN3CCCCC3)c(=O)c2c1	8.0%	2.76*	i	14.0	8.0
O=c1[nH]c2cc3c(cc2cc1CN(Cc1nnnn1CC1CCCO1)C1CCCCC1)OCO3 (stereo unspecified)	8.0%	1.62	i	16.0	7.0
CCOC(=O)N1CCC(NC(=O)CCC(=O)N2CC(C)Oc3ccc(Cl)cc32)CC1 (stereo unspecified)	11.0%	1.04	i	9.0	3.0
O=C(NC1CCCCC1)C(c1ccccc1)N1CCCC1 (stereo unspecified)	3.0%	1.08	i	0.0	9.0
COCCn1nnnc1C(c1cc2cc(OC)ccc2[nH]c1=O)N1CCC(Cc2ccccc2)CC1 (stereo unspecified)	8.0%	2.14*	i	6.0	5.0
O=C(O)CCn1c(-c2ccccc2)cc2c1CCCC2=O	3.0%	1.05	i	7.0	3.0
O=S(=O)(Nc1cccc2ccccc12)N1CCCC1	9.0%	2.46*	i	8.0	3.0
CC(=O)Nc1ccccc1N(C)S(=O)(=O)c1ccc(C)cc1	3.0%	1.12	i	9.0	0.0
COCCn1nnnc1CN(Cc1cc2cc(OC)c(OC)cc2[nH]c1=O)C1CCCC1	8.0%	2.74*	i	8.0	1.0
COc1ccc(OC)c2c1CCC2=O	4.0%	2.31*	nt	0.0	8.0
Cc1csc(NC(=O)c2sc3nc(-c4cccs4)ccc3c2N)n1	2.0%	2.39*	nt	0.0	1.0
CCCCC(=O)Nc1cc(N(C)C)nc2ccccc12	14.0%	3.82*	nt	12.0	15.0
Cc1csc(NC(=O)CSc2nnc(Cn3c(=O)sc4ccccc43)n2-c2ccccc2)n1	2.0%	1.09	i	3.0	2.0
COc1nc(-c2ccc(C)cc2)ccc1-c1noc(-c2ccco2)n1	9.0%	2.36*	i	10.0	0.0
CCC1CCCN1Cn1cnc2c([nH]c3ccc(OC)cc32)c1=O (stereo unspecified)	2.0%	2.98*	nt	3.0	12.0
Cc1cc(=O)[nH]c2c(C)c(N)ccc12	12.0%	3.93*	nt	13.0	10.0
CCOC(=O)c1cc(-c2cc3ccccc3o2)nc2c1c(=O)[nH]c(=O)n2CCOC	9.0%	5.14*	nt	15.0	2.0
CCc1nc2ccccc2n1Cc1ccc(OC)c(OC)c1	1.0%	1.09	i	2.0	2.0
Clc1cc(Br)ccc1OCCOCCN1CCOCC1	15.0%	1.11	i	1.0	44.0*
CC(c1ccccc1)C(CC(=O)O)C(=O)NC1CCCCC1 (stereo unspecified)	12.0%	1.07	i	27.0*	8.0
CC(C)CN(CC(C)C)S(=O)(=O)N1CCC(C(=O)NC2CCCCCCC2)CC1	10.0%	1.02	i	30.0*	1.0
SMILES	NADH enzymes	Autofluor 339	Spn DPM-DC inh	PMK inhibit	MK inhibit
COC(=O)c1[nH]c2ccc(C)cc2c1NC(=O)CN1CCN(C(=O)c2ccccc2)CC1	4.0%	2.85*	nt	6.0	9.0
CCOc1ccc(C2C=C(c3ccc(C)cc3)Nc3nnnn32)cc1 (stereo unspecified)	6.0%	1.19	i	5.0	14.0
Cc1ccc(OCC(=O)N2CCC(N3CCCCCC3)CC2)cc1	15.0%	1.05	i	0.0	41.0*
CC1Cn2c(nnc2-c2cc3ccccc3cc2O)S1 (stereo unspecified)	11.0%	2.91*	i	9.0	4.0
CC(=O)c1sc(NC(=O)c2ccc(Cn3cc(Br)cn3)o2)nc1C	3.0%	1.13	i	6.0	4.0
CC(C)N(C(=O)CSc1nnc(CN2CCCCCC2=O)n1-c1ccccn1)C(C)C	10.0%	0.81	i	11.0	6.0
CCNc1nnc(-c2ccc(C)cc2)o1	5.0%	1.19	i	6.0	8.0
Cc1ccc2cc(C#N)c(NCCCNC(=O)C3CCCO3)nc2c1 (stereo unspecified)	2.0%	2.93*	nt	8.0	4.0
Cc1cccc(C2Nc3ccccc3C(=O)N2c2ccccc2)n1 (stereo unspecified)	3.0%	2.16*	nt	3.0	3.0
O=C(CN(C1CCCCC1)S(=O)(=O)c1ccc(F)cc1)NCc1ccncc1	2.0%	1.07	i	0.0	7.0
CCOC(=O)Cc1c(C)nc2c(-c3ccc(Cl)cc3)c[nH]n2c1=O	7.0%	2.12*	nt	8.0	5.0
Cc1nn(-c2ccccc2)c2sc(C(=O)OCC(=O)N3CCCCC3)cc12	8.0%	4.01*	nt	10.0	5.0
O=C1CN(C(=O)COC(=O)CCC(=O)c2ccc3c(c2)OCCO3)c2ccccc2N1	5.0%	1.24	i	16.0	0.0
CCOC(=O)C1C(=O)CC(C)(O)C(C(=O)OCC)C1c1ccco1 (stereo unspecified)	3.0%	1.1	i	6.0	0.0
CN(C(=O)c1cccc(C#N)c1)c1nnc(C2CCOC2)s1 (stereo unspecified)	7.0%	1.02	i	21.0	0.0
c1ccc(Cn2nnc3c(N4CCCCCC4)ncnc32)cc1	3.0%	1	i	0.0	6.0
COc1ccc(-c2cc3nc4c(c(N5CCC6(CC5)OCCO6)n3n2)CCCC4)cc1	5.0%	2.02*	i	8.0	6.0
CC(C)CC(=O)Nc1ccc2oc(-c3cccnc3)nc2c1	4.0%	2.22*	nt	0.0	8.0
Cc1cc(C)c2c(n1)nn1c(NCCN3CCOCC3)cc(C)nc21	5.0%	3.82*	nt	5.0	5.0
Cc1cc(C)c2c(CC(=O)Nc3nccs3)coc2c1	5.0%	1.07	i	5.0	10.0
CCOc1cc(C2/C(=C(/O)c3ccc(OC(C)C)cc3)C(=O)C(=O)N2CCCOC)ccc1O (stereo unspecified)	3.0%	1.03	i	11.0	11.0
COc1ccc(OC)c(NC(=O)c2c(NC(=O)CNCc3ccco3)sc3c2CCC3)c1	0.0%	2.29*	nt	0.0	0.0
Cc1onc(-c2ccccc2)c1C(=O)N1CCN(C/C=C/c2ccccc2)CC1	3.0%	1.08	i	0.0	6.0
COc1cccc(-c2nn(C)c3sc(C(=O)NCc4ccco4)cc23)c1	6.0%	3.02*	i	7.0	10.0
CC(=O)c1cc2c(O)c(O)ccc2o1	3.0%	1.17	i	3.0	7.0
COc1ccccc1-c1noc(-c2cccnc2)n1	4.0%	1.07	i	9.0	10.0
